Unmarked numbers belong to inactive results.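 The calls were made as follows: active = compounds that cut cell viability with a fitted half-maximal dose no more than twice the top valid dose; inconclusive = flat curve inhibiting 30 to 70%, or a poor fit; inactive = the rest, including any rise in viability.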
Assay: viability loss in A549 lung cells – cell-based, luminescence, dry powder, set 10, cytotoxicity control, dose response (AID 743356)
Conditions: CellTiter-Glo ATP luminescence, 72 h; at 26 µM unless noted

| SMILES | max inhibition of viability %, stronger effect = higher value |
| --- | --- |
| CN1c2ccc(-c3cccc(F)c3)cc2[C@H]2[C@H](CCN2C(=O)CCCCCCC(=O)O)[C@H]1CO | -12.9% |
| COc1ccccc1NC(=O)N1CC[C@@H]2[C@@H](CO)N(C)c3ccc(-c4cccc(F)c4)cc3[C@@H]21 | -10.1% [at 23.5 µM] |
| CC(C)NC(=O)N1CC[C@@H]2[C@@H](CO)N(C)c3ccc(-c4ccc(F)cc4)cc3[C@@H]21 | 12.6% [at 0.05 µM] |
| CN1c2ccc(-c3cccc(F)c3)cc2[C@H]2[C@H](CCN2C(=O)CCCCCCN)[C@H]1CO | 15.1% [at 0.0004 µM] |
| COc1ccccc1NC(=O)N1CC[C@@H]2[C@@H](CO)N(C)c3ccc(-c4ccc(F)cc4)cc3[C@@H]21 | 13.3% [at 0.0015 µM] |
| COc1cccc(NC(=O)N2CC[C@@H]3[C@@H](CO)N(C)c4ccc(-c5cccc(F)c5)cc4[C@@H]32)c1 | -9.56% |
| COC(=O)CCCCCCC(=O)N1CC[C@@H]2[C@@H](CO)N(C)c3ccc(-c4cccc(F)c4)cc3[C@@H]21 | 8.86% [at 6 µM] |
| CN1c2ccc(-c3cccc(F)c3)cc2[C@H]2[C@H](CCN2C(=O)Nc2ccccc2F)[C@H]1CO | -15.8% [at 23.5 µM] |
| CN1c2ccc(-c3cccc(F)c3)cc2[C@@H]2[C@@H](CCN2C(=O)c2ccc3c(c2)OCO3)[C@@H]1CO | -3.11% |
| CN1c2ccc(-c3cccc(F)c3)cc2[C@H]2[C@H](CCN2C(=O)c2ccc3c(c2)OCO3)[C@@H]1CO | -9.58% |
